The record followed here is ChEMBL document CHEMBL1961873, “Compounds: GSK PKIS; Assays: Nanosyn kinase panel” (2012).

A word on the inhibition: it is the relative decrease from the control value, in per cent.

Experiment [1] concerns the target Tyrosine-protein kinase Fyn (Homo sapiens) (UniProt P06241). The settings on record: at 1 µM.
Experiment [2] addresses Tyrosine-protein kinase HCK (Homo sapiens) (UniProt P08631). As to conditions: at 0.1 µM.
The target is the same in experiment [3]. As to conditions: at 1 µM.
Experiment [4] has as its target Insulin-like growth factor 1 receptor (Homo sapiens) (UniProt P08069). The settings on record: at 0.1 µM.
For experiment [5] the target is unchanged. As to conditions: at 1 µM.
Experiment [6] deals with Insulin receptor (Homo sapiens) (UniProt P06213). The settings on record: at 0.1 µM.
The target is the same in experiment [7]. The settings on record: at 1 µM.
In experiment [8] the target is Insulin receptor-related protein (Homo sapiens) (UniProt P14616). As to conditions: at 0.1 µM.
For experiment [9] the target is unchanged. The settings on record: at 1 µM.
In experiment [10] the target is T1, Tyrosine-protein kinase ITK/TSK (Homo sapiens) (UniProt Q08881).
T1 sequence (whole entry): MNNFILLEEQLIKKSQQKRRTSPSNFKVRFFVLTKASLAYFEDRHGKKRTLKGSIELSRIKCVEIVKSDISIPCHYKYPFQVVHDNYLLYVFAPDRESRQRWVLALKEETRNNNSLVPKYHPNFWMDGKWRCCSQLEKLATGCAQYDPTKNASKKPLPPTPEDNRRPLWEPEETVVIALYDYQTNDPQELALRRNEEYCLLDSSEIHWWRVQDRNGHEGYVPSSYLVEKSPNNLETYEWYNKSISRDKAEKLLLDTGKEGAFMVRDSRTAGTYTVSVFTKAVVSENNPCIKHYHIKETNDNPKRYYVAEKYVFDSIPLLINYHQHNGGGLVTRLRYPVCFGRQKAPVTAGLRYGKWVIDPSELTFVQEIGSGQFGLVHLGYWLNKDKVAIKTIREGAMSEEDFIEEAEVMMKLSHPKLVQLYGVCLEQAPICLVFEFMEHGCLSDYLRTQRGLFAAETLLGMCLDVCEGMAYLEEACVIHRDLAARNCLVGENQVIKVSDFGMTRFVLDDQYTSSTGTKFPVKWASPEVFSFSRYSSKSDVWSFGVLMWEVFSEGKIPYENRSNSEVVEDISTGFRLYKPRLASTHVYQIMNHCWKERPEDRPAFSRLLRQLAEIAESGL
As to conditions: at 0.1 µM.

Experiment [11] addresses T1, Tyrosine-protein kinase ITK/TSK (Homo sapiens). The settings on record: at 1 µM.
The target of experiment [12] is Tyrosine-protein kinase JAK1 (Homo sapiens) (UniProt P23458). The settings on record: at 0.1 µM.
Experiment [13] has the same target. As to conditions: at 1 µM.
Experiment [14] deals with Tyrosine-protein kinase JAK2 (Homo sapiens) (UniProt O60674). The settings on record: at 0.1 µM.
The target is the same in experiment [15]. As to conditions: at 1 µM.
In experiment [16] the target is T2, Tyrosine-protein kinase JAK3 (Homo sapiens) (UniProt P52333).
T2 sequence (whole entry): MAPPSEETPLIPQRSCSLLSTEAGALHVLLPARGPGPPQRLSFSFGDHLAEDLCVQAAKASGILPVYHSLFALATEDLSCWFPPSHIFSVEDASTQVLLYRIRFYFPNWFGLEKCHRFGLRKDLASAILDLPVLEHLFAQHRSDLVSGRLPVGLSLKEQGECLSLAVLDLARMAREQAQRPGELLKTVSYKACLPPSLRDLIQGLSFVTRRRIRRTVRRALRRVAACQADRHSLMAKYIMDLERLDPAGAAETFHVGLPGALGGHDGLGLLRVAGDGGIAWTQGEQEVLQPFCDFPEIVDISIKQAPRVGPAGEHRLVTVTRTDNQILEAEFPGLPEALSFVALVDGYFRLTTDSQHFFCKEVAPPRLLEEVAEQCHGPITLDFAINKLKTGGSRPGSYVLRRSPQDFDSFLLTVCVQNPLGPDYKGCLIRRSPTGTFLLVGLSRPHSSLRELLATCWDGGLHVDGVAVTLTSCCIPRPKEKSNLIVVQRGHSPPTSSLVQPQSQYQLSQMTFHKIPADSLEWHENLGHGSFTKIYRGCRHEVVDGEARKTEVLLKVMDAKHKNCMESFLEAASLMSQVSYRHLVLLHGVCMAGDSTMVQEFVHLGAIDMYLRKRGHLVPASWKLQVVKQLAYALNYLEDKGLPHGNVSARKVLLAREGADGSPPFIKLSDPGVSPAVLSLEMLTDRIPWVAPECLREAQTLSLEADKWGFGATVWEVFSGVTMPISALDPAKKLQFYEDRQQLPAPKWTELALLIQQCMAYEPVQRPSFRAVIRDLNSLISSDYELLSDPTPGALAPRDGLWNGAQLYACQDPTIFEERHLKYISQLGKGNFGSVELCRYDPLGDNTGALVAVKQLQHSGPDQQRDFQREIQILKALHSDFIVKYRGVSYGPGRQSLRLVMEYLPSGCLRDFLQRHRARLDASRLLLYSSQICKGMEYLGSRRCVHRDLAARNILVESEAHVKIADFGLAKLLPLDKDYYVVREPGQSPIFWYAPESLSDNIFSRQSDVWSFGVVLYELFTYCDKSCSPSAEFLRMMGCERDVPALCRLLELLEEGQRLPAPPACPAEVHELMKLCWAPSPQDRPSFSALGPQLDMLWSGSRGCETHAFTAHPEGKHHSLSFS
As to conditions: at 0.1 µM.

Experiment [17] concerns the target T2, Tyrosine-protein kinase JAK3 (Homo sapiens). The settings on record: at 1 µM.
In experiment [18] the target is Vascular endothelial growth factor receptor 2 (Homo sapiens) (UniProt P35968). The settings on record: at 0.1 µM.
Experiment [19] shares this target. The settings on record: at 1 µM.
The target of experiment [20] is Mast/stem cell growth factor receptor Kit (Homo sapiens) (UniProt P10721). The settings on record: at 0.1 µM.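 Note: values are mean inhibition of KIT, from the GSK PKIS dataset.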
Sequence of Mast/stem cell growth factor receptor Kit (Homo sapiens) (P10721 whole entry): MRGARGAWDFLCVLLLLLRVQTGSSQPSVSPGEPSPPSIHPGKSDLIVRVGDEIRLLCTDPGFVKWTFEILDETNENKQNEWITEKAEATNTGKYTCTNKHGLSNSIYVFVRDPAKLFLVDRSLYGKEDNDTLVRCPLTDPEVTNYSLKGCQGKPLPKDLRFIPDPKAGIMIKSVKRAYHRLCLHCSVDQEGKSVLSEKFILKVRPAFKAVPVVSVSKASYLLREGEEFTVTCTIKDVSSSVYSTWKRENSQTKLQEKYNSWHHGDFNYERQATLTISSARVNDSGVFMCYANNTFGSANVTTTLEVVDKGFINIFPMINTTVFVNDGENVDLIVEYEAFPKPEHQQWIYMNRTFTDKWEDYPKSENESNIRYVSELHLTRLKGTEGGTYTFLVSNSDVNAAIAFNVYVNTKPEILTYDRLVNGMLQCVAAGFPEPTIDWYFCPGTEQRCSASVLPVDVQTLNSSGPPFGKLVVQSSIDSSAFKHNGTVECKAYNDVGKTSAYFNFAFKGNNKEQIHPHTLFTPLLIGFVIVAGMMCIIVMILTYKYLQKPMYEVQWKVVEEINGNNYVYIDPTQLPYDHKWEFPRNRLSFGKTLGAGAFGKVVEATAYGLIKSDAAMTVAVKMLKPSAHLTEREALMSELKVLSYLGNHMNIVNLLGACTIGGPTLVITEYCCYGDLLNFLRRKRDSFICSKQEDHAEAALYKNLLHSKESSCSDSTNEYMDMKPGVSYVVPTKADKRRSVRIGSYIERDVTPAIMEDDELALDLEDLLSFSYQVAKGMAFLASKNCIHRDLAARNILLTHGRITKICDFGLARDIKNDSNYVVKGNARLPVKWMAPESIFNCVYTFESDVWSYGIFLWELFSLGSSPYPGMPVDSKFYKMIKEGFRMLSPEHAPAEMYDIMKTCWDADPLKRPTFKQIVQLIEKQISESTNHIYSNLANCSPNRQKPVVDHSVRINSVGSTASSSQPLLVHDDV

Sequence of Tyrosine-protein kinase HCK (Homo sapiens) (P08631 2-526 limits assumed): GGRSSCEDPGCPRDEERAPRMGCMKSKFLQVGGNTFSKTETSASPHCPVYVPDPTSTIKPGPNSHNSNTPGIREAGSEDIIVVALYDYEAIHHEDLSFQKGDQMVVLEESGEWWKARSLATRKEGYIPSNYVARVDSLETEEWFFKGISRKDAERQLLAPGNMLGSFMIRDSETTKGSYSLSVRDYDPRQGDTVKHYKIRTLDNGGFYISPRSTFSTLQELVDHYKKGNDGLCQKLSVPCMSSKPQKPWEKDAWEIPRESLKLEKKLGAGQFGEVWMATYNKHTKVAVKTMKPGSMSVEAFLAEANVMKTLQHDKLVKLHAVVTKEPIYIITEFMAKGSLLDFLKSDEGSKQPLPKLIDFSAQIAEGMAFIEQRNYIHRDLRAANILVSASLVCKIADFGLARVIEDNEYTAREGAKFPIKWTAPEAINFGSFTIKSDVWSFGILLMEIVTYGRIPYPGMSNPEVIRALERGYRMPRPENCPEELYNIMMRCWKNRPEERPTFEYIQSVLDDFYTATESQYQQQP
Sequence of Insulin receptor-related protein (Homo sapiens) (P14616 27-742 limits assumed): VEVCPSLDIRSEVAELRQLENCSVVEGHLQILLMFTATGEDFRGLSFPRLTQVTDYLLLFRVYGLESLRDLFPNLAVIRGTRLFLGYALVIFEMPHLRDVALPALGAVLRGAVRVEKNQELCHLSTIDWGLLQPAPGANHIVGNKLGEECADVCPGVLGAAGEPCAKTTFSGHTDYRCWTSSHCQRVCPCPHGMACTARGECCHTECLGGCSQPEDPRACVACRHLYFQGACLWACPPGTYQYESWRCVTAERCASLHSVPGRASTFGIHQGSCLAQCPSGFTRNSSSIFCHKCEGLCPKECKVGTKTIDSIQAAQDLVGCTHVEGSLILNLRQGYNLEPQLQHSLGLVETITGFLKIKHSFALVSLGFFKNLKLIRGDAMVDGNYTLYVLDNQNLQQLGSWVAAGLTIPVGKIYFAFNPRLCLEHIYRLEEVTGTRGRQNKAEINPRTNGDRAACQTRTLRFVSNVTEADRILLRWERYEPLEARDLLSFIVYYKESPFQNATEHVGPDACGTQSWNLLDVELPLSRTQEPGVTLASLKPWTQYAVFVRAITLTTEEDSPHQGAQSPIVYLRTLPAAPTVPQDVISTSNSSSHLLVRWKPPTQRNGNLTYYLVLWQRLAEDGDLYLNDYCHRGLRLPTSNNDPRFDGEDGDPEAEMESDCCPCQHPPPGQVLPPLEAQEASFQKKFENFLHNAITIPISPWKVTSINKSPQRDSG
Sequence of Insulin receptor-related protein (Homo sapiens) (P14616 747-1297 limits assumed): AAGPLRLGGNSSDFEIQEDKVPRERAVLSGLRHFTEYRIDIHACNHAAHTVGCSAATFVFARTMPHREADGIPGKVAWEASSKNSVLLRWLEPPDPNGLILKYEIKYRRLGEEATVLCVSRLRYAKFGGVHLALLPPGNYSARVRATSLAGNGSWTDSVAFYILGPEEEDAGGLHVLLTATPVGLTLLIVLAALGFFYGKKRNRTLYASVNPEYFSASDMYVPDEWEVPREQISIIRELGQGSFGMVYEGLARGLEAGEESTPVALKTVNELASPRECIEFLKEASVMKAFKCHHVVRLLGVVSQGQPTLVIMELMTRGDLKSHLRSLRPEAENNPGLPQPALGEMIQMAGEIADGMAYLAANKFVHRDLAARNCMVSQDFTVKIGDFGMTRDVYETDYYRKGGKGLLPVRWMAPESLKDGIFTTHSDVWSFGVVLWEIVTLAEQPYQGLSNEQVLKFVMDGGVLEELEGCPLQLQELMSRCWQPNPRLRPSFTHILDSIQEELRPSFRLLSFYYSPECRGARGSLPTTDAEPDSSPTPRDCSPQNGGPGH
Sequence of Insulin-like growth factor 1 receptor (Homo sapiens) (P08069 31-736 limits assumed): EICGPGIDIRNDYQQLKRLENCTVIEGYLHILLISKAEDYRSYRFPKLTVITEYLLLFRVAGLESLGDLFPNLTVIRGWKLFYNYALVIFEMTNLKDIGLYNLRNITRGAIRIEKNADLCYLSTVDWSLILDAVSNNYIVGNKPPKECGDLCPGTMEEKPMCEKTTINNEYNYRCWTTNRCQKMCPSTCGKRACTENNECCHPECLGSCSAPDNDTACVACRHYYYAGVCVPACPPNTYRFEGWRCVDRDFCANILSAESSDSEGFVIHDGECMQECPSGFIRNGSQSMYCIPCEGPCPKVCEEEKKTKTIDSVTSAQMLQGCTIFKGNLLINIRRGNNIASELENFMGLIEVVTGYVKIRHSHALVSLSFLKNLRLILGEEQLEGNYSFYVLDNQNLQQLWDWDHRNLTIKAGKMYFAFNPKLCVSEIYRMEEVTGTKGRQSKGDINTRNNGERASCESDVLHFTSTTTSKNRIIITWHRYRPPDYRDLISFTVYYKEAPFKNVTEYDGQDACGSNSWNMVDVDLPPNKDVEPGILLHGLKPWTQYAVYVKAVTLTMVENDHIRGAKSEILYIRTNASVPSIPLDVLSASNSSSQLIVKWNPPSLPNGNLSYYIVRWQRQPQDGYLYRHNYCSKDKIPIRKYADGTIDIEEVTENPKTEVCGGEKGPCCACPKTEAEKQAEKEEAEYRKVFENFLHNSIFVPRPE
Sequence of Insulin-like growth factor 1 receptor (Homo sapiens) (P08069 741-1367 limits assumed): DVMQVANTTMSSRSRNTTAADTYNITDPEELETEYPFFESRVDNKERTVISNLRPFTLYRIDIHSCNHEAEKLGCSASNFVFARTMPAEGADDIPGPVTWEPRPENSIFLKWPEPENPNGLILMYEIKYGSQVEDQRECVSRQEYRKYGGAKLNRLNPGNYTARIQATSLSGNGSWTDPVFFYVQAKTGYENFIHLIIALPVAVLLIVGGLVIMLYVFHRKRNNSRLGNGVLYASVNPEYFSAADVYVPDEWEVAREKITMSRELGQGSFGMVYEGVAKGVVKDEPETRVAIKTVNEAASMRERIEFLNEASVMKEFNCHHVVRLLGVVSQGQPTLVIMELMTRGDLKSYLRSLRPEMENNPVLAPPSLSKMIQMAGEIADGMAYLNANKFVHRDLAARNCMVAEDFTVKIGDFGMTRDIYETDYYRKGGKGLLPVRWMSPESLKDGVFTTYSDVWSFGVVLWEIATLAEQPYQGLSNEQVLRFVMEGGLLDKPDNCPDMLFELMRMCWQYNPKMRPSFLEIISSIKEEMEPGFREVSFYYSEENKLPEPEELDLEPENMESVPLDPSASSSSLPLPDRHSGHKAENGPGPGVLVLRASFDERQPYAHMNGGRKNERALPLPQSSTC
Sequence of Tyrosine-protein kinase Fyn (Homo sapiens) (P06241 2-537 limits assumed): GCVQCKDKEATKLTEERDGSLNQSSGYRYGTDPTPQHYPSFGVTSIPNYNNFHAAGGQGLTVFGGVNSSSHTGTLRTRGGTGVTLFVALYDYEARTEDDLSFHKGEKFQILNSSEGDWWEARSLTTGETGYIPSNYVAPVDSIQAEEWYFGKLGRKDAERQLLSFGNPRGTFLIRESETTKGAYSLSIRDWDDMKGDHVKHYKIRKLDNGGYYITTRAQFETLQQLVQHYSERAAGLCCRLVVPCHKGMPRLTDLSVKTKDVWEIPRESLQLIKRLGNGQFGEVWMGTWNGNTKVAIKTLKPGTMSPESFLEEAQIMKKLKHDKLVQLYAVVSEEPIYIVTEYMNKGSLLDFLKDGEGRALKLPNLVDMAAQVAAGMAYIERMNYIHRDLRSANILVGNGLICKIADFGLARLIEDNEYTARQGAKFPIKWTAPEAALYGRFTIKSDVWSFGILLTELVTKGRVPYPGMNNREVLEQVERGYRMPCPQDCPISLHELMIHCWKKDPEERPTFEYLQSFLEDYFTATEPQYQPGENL

For the molecule `CNC(=O)c1cncc(/C=C/c2ccccc2Cl)c1`, the inhibition in [1] is 6.88%; in experiment [2], 1.18%; in experiment [3], 11.3%; in experiment [4], 6.84%; in [5] it was 5.76%; in [6] it was -1.75%. The inhibition in experiment [7] is -1.65%; in [8], -0.5%; in [9], -1.16%; in experiment [10], 1.6%; in experiment [11] it was 2.43%; in experiment [12] it was 1.61%. Also, the inhibition in [13] amounted to 10.6%; in [14] it was 0.26%; in experiment [15] it was 1.2%; in experiment [16], 1.51%; in experiment [17], 2.32%; in experiment [18], 0.94%. Also, the inhibition is 8.36% in [19] and 0.25% in experiment [20].

In the case of `CCCN1CCC(c2ccc(Nc3nc(Nc4cc(F)ccc4C(N)=O)c4cc[nH]c4n3)c(OC)c2)CC1`, the inhibition in [1] turned out to be 25.1%; in experiment [2], 5.95%; in experiment [3] it was 11.5%; in [4], 91.8%; in experiment [5] it was 93.6%; in experiment [6] it was 97.5%. The inhibition in [7] stood at 97.3%; in experiment [8], 93.3%; in experiment [9], 97.2%; in experiment [10], 1.62%; in experiment [11] it was 7.34%; in [12] it was 2.55%. The inhibition in experiment [13] is 20.8%; in [14] it was 0.71%; in experiment [15], 2.85%; in [16], -0.92%; in experiment [17], 0.07%; in experiment [18], 6.99%. Further, the inhibition in experiment [19] worked out at 18.6%; in experiment [20], 7.64%.

As to `CCN1CCC(CC(=O)Nc2n[nH]c3nnc(-c4cccc(F)c4F)cc23)CC1`, the inhibition in experiment [1] stood at 3.55%; in experiment [2], 3.51%; in experiment [3], 1.32%; in experiment [4] it was 0.88%; in experiment [5] it was 2.99%; in experiment [6], 1.72%. Further, the inhibition in experiment [7] is 4.05%; in experiment [8], 1.41%; in experiment [9], 0.88%; in experiment [10], -1.01%; in experiment [11], 1.3%; in [12], 3.38%. In addition, the inhibition is 4.71% in experiment [13]; 0.88% in experiment [14]; 0.1% in experiment [15]; -2.12% in [16]; 1.45% in [17]; 0.77% in experiment [18]. For the same molecule, the inhibition in [19] is 4.46%; in experiment [20] it was 0.04%.

Turning to `CCCN(CCS(C)(=O)=O)Cc1ccc(-c2ccc3ncnc(Nc4ccc(OCc5cccc(F)c5)c(Cl)c4)c3c2)o1`, the inhibition in experiment [1] came out at 2.14%; in experiment [2], 4.4%; in [3], 8.65%; in experiment [4] it was 0.58%; in [5] it was 1.93%; in [6] it was 5.38%. For the same molecule, the inhibition in [7] is 5.24%; in experiment [8], 0.9%; in experiment [9] it was 1.54%; in experiment [10], 0.49%; in experiment [11] it was 1.15%; in experiment [12], -0.11%. Besides, the inhibition in experiment [13] amounted to 4.59%; in experiment [14], 0.69%; in experiment [15] it was 3.22%; in experiment [16] it was 0.2%; in experiment [17] it was 2.79%; in experiment [18], 4.89%. The figures for the inhibition in experiment [19] and in experiment [20] were 8.91% and 2.87%, respectively.

For the molecule `CC(C)(CO)CNC(=O)c1ccc2c(c1)/C(=N/Nc1ccc(S(N)(=O)=O)cc1)C(=O)N2`, the inhibition in experiment [1] was 53.7%; in experiment [2], 0.91%; in experiment [3], 21.2%; in experiment [4], -4.8%; in experiment [5], -2.3%; in experiment [6], -1.59%. The inhibition was -0.37% in [7]; -2% in experiment [8]; -2.31% in [9]; -1.6% in experiment [10]; 1.2% in [11]; 1.29% in [12]. In addition, the inhibition is 2.13% in experiment [13]; -1.03% in experiment [14]; 1.02% in experiment [15]; -0.67% in experiment [16]; 13.5% in experiment [17]; 9.03% in experiment [18]. The inhibition is 56% in experiment [19] and -4.53% in experiment [20].

Turning to `CS(=O)(=O)CCNCc1coc(-c2ccc3ncnc(Nc4ccc(OCc5ccccc5)cc4)c3c2)c1`, the inhibition in experiment [1] turned out to be 12.2%; in experiment [2], 4.78%; in experiment [3], 9.64%; in experiment [4], 0.62%; in experiment [5], 2.16%; in experiment [6], 3.09%. The inhibition in [7] was 2.56%; in [8] it was -0.04%; in experiment [9], 3.03%; in [10], 0.65%; in [11], 1.57%; in experiment [12], -1.63%. The inhibition in experiment [13] was 0.69%; in [14] it was 1.12%; in [15], 1.93%; in experiment [16], -1.53%; in experiment [17], 0.54%; in experiment [18], 4.63%. Besides, the values for the inhibition in [19] and in experiment [20] were 7.45% and -0.21%, respectively.

`O=S(=O)(CCNCc1ccc(-c2ccc3ncnc(Nc4ccc(OCc5cccc(F)c5)c(Cl)c4)c3c2)o1)c1ccccc1`: the inhibition in experiment [1] amounted to 4.09%; in experiment [2], 7.05%; in experiment [3] it was 8.65%; in [4] it was 4.87%; in [5] it was 7.55%; in experiment [6], 3.73%. Besides, the inhibition was found to be 6.24% in experiment [7]; 4.04% in experiment [8]; 4.07% in experiment [9]; 0.82% in experiment [10]; 2.79% in experiment [11]; 3.16% in experiment [12]. Besides, the inhibition in [13] was 5.23%; in [14] it was 1.04%; in [15] it was 1.11%; in experiment [16], -3.52%; in experiment [17], -1.28%; in experiment [18], 5.96%. Also, the inhibition stood at 8.62% in [19] and 6.8% in experiment [20].
